Experimental data as given in PubChem BioAssay (NCATS).
Several values for one entry are separate records, joined by “and”; a condition that tells them apart may be missing. Equal entries are not always repeated. Inconclusive results are not listed. Activity calls are given as the source filed them. Unless noted, calls come from the whole dose curve; as a rule, active = well fitted curve in the direction sought with a large enough effect; inconclusive = small, poorly fitted or top-dose-only effect, or another doubt; inactive = no such curve, though single readings can be large; an effect the other way counts as inactive or inconclusive.

Legend:
[1] = Quantitative high throughput screen for delayed death inhibitors of the malarial parasite plastid, 96 hour incubation (AID 488745); note: nearly all actives have a fitted effect of over 70% in size; note: potency is the fitted concentration of half-maximal effect
Outline: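 Readout is firefly luciferase luminescence from an integrated reporter in P. falciparum; lower signal marks inhibited growth. Cultures at 2% hematocrit and 0.1% parasitemia were treated with compound across two generations (96 h, 37 C, 5% CO2).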

[2] = Quantitative high throughput screen for delayed death inhibitors of the malarial parasite plastid, 48 hour incubation (AID 488752); note: nearly all actives have a fitted effect of over 65% in size; note: potency is the fitted concentration of half-maximal effect
Outline: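 First, compound was pinned into RPMI 1640 medium containing 0.5% Albumax. Next, reporter-parasite-infected erythrocytes were added to 2% hematocrit and 0.1% parasitemia. After 48 h at 37 C under 5% CO2, luciferase detection reagent was added and luminescence read.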

[3] = target: Thioredoxin reductase 1, cytoplasmic (Rattus norvegicus) (UniProt O89049); test: qHTS Assay for Substrates of Mammalian Selenoprotein Thioredoxin Reductase 1 (TrxR1) (AID 488772);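 note: series mostly up to about 57 µM; 0% is about no effect; a drop in NADPH fluorescence below the no-compound background marks a TrxR1 substrate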
Outline: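 In this dual-purpose format, potential substrates are identified from the first fluorescence read after selenite addition, not from the 8-minute delta. Rat enzyme is preincubated with NADPH and then with compound at ~22 deg C.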

[4] = target: Thioredoxin reductase 1, cytoplasmic (Rattus norvegicus) (UniProt O89049); test: qHTS Assay for Inhibitors of Mammalian Selenoprotein Thioredoxin Reductase 1 (TrxR1) (AID 488773); details: Potency: inhibition;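 note: drop in NADPH fluorescence over an 8 min run after selenite addition; series mostly up to about 57 µM; % is set by controls: 0 for no effect and ±100 for the full control effect; nearly all actives have a fitted effect of over 40% in size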
Outline: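 Inhibition is scored from the loss of NADPH fluorescence between first and last reads of an 8-min kinetic run. Selenite (400 uM) was the substrate, added after 15 min compound preincubation at room temperature.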

[5] = target: Flap endonuclease 1 (Homo sapiens) (UniProt P39748); test: qHTS Validation Assay for the Inhibitors of Human Flap endonuclease 1 (FEN1) (AID 488816); note: % is set by controls: 0 for no effect and ±100 for the full control effect
Outline: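 qHTS format: compounds and 10 nM FEN1 incubated 15 min at room temperature before adding 50 nM substrate. Cleavage followed by reads at 0 and 15 min; normalized data fitted to a four-parameter Hill curve.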

[6] = target: M-phase phosphoprotein 8 (Homo sapiens) (UniProt Q99549); test: qHTS Validation Assay for Inhibitors for MPP8 Chromodomain Interactions with Methylated Histone Tails (AID 488949); note: nearly all actives have a fitted effect of over 55% in size; note: potency is the fitted concentration of half-maximal effect
Outline: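 MPP8 (50 nM) was pre-bound to 50 nM biotinylated H3(1-18)K9me3 peptide in PBS pH 7.4 with 0.01% Tween-20. Compounds were then added for 30 min at room temperature, and complex disruption was read by AlphaScreen with streptavidin donor and nickel-chelate acceptor beads.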

[7] = target: Methanococcus maripaludis chaperonin (MmCpn) (UniProt Q6LX38); test: High-Throughput Screening for Modulators of Cytosolic Chaperonin Activity: MmCpn Primary Screen (AID 488978);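 note: 50 nM MmCpn enzyme hydrolysing 30 µM ATP at 37 °C; 0% is about no effect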
Outline: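 MmCpn at 50 nM final was preincubated 5 min at RT with compound. ATP was then added at 30 uM final for 10 min at 37 C. ADP formed was detected by Transcreener HTRF (665/590 nm).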

[8] = target: Transient receptor potential cation channel subfamily V member 1 (Homo sapiens) (UniProt Q8NER1); test: HTS Assay for Compounds that Act as Enhancers of the Vanilloid Receptor 1 (AID 488979); note: 0% is about no effect
Outline: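 Calcium influx kinetics via Fluo-8 (480/520 nm) in TRPV1-expressing cells, 2000/well cultured overnight at 35.5C. Compound-alone read 3 min (agonist phase), followed by EC20 capsaicin challenge for 2 min (enhancer phase).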

[9] = target: Thyrotropin receptor (Homo sapiens) (UniProt P16473); test: qHTS Assay for Antagonists of the Thyroid Stimulating Hormone Receptor (AID 488980); note: series mostly up to about 58 µM; 0% is about no effect
Outline: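 TSHR-transfected HEK293 cells (2000/well) in HEPES-buffered HBSS with 70 uM RO 20-1724 were stimulated with 4 nM TSH (EC80, final) in the presence of compound. cAMP was measured by HTRF competition after lysis and 30 min at RT.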

[10] = target: D(1A) dopamine receptor (Homo sapiens) (UniProt P21728); test: HTS Assay for Allosteric Agonists of the Human D1 Dopamine Receptor: Primary Screen for Agonists (AID 488981); note: 0% is about no effect
Outline: (§1)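 Calcium flux in an inducible, force-coupled HEK293 Trex D1 line (overnight at 30 C): agonist mode is the 180 s kinetic read after compound; potentiator mode is the following 180 s read after dopamine at EC20.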

[11] = target: D(1A) dopamine receptor (Homo sapiens) (UniProt P21728); test: HTS Assay for Allosteric Agonists of the Human D1 Dopamine Receptor: Primary Screen for Antagonists (AID 488983);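 note: calcium flux response to an EC80 dopamine challenge measured with no-wash dye; % is set by controls: 0 for no effect and ±100 for the full control effect; nearly all actives have a fitted effect of over 65% in size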
Outline: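 Kinetic fluorescence at 1 cycle/sec tracked intracellular calcium in force-coupled, tetracycline-inducible HEK293 T-REx D1 cells. Loss of response to an EC80 dopamine dose, given 180 s after compound, marked antagonists.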

[12] = Validation screen for small molecules that induce genotoxicity in human embryonic kidney (HEK293T) cells expressing luciferase-tagged ELG1 (AID 493106); note: potency is the fitted concentration of half-maximal effect
Outline: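 Cells were dispensed at 2,000 per well, then 23 nL compound or DMSO was pinned in. After 16 hr at 37 °C and 5% CO2, ONE-Glo reagent was added. Luciferase activity was measured following 30 min at room temperature.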

[13] = target: ATPase family AAA domain-containing protein 5 (Homo sapiens) (UniProt Q96QE3); test: Validation screen for small molecules that inhibit ELG1-dependent DNA repair in human embryonic kidney (HEK293T) cells expressing luciferase-tagged ELG1 (AID 493107);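 note: cells co-treated with the DNA-damaging agent 5-fluorouridine alongside compound; series mostly up to about 46 µM; % is set by controls: 0 for no effect and ±100 for the full control effect; inhibitors lower the ELG1-luciferase luminescence signal; nearly all actives have a fitted effect of over 70% in size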
Outline: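 Cells are dispensed in 1536-well format, then 5-fluorouridine and compound are pinned in. After a 16 hr incubation at 37 °C and 5% CO2, ONE-Glo is added and luciferase measured on a CCD imager.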

[14] = target: ATP-dependent 6-phosphofructokinase (Trypanosoma brucei brucei) (UniProt O15648); test: qHTS Validation Assay to Find Inhibitors of T. brucei phosphofructokinase (AID 485368)
Outline: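 ADP-Glo luminescence, two-step: residual ATP depleted, then ADP converted to ATP for luciferase. Enzyme 1.25 nM, F6P 0.5 mM, ATP 0.1 mM, pH 8.0 TEA buffer, 45 min RT. Curves fitted and classed by quality and efficacy.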

[15] = target: D(1A) dopamine receptor (Homo sapiens) (UniProt P21728); test: HTS Assay for Allosteric Agonists of the Human D1 Dopamine Receptor: Primary Screen for Potentiators (AID 488982); note: potency is the fitted concentration of half-maximal effect
Outline: as §1

[16] = target: Thyrotropin-releasing hormone receptor (Homo sapiens) (UniProt P34981); test: qHTS for Small Molecule Agonists and Allosteric Enhancers of Human TRH Receptor: Validation Screen for Agonists (AID 493127;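 active = calcium activation more than 3 SD above the typical response in the agonist read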;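 note: intracellular calcium rise by fluo-8 fluorescence before TRH EC20 addition; 0% is about no effect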); details: TRH receptor agonist cell assay; at 2 µM; stronger effect = higher value
Outline: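 Compounds are added by online pintool to dye-loaded TRHR cells while fluorescence is recorded every second. A rise in calcium signal during the agonist read marks activation; a later 10 nM TRH addition (EC20) serves the separate enhancer mode.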

[17] = target: Chromobox protein homolog 1 (Homo sapiens) (UniProt P83916); test: qHTS Validation Assay for Inhibitors of HP1-beta Chromodomain Interactions with Methylated Histone Tails (AID 488953); note: nearly all actives have a fitted effect of over 50% in size; note: potency is the fitted concentration of half-maximal effect
Outline: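 Disruption of preformed HP1-beta:H3K9me3 peptide complexes (both 50 nM, PBS pH 7.4 with 0.01% Tween-20) is measured by AlphaScreen after 30 min compound exposure at room temperature, using streptavidin donor and nickel chelate acceptor beads at 10 ug/mL final.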

[18] = target: ATP-dependent 6-phosphofructokinase (Trypanosoma brucei brucei) (UniProt O15648); test: qHTS Assay to Find Inhibitors of T. brucei phosphofructokinase: hit validation (AID 492961);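 note: luminescence reports ADP formed as PFK phosphorylates fructose-6-phosphate with ATP; series mostly up to about 51 µM; % is set by controls: 0 for no effect and ±100 for the full control effect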
Outline: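 Measures ADP output of PFK (1.25 nM) at 0.1 mM ATP, 0.5 mM F6P, pH 8.0 TEA buffer with 5 mM MgCl2. No-enzyme wells define full inhibition; uninhibited enzyme wells define zero.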

Chain of Methanococcus maripaludis chaperonin (MmCpn) (Q6LX38 1-543): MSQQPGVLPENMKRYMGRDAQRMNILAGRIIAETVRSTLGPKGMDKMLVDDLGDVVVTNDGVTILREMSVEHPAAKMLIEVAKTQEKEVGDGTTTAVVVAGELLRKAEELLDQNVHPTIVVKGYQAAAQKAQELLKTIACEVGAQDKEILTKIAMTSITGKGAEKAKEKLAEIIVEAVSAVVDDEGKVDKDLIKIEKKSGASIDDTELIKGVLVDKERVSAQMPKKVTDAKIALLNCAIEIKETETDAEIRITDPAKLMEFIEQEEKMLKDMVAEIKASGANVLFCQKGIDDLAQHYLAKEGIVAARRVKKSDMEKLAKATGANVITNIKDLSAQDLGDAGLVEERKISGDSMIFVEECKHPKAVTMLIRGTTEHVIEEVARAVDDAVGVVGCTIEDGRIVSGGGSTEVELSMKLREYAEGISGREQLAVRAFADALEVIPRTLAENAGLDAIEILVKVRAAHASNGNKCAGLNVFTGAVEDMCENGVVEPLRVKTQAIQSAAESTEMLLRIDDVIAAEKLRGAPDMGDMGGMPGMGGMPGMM
Chain of D(1A) dopamine receptor (Homo sapiens) (P21728 whole entry, looked up): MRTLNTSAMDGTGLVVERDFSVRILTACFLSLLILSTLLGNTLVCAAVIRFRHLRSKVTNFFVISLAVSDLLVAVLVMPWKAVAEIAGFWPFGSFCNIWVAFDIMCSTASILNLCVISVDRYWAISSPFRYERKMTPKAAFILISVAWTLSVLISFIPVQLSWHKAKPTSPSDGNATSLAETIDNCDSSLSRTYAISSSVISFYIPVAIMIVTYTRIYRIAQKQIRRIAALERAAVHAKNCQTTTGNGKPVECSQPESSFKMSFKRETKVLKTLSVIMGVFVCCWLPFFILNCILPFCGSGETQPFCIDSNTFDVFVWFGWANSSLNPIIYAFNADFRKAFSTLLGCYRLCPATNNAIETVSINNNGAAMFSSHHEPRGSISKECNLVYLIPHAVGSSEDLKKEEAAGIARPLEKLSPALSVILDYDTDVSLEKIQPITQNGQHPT
Chain of Chromobox protein homolog 1 (Homo sapiens) (P83916 whole entry, looked up): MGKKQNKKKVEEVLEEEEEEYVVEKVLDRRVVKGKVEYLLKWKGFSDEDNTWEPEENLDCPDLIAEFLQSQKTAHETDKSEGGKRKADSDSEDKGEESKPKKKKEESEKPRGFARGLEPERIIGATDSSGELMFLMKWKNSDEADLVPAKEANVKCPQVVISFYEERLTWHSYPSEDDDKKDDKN
Chain of M-phase phosphoprotein 8 (Homo sapiens) (Q99549 whole entry, looked up): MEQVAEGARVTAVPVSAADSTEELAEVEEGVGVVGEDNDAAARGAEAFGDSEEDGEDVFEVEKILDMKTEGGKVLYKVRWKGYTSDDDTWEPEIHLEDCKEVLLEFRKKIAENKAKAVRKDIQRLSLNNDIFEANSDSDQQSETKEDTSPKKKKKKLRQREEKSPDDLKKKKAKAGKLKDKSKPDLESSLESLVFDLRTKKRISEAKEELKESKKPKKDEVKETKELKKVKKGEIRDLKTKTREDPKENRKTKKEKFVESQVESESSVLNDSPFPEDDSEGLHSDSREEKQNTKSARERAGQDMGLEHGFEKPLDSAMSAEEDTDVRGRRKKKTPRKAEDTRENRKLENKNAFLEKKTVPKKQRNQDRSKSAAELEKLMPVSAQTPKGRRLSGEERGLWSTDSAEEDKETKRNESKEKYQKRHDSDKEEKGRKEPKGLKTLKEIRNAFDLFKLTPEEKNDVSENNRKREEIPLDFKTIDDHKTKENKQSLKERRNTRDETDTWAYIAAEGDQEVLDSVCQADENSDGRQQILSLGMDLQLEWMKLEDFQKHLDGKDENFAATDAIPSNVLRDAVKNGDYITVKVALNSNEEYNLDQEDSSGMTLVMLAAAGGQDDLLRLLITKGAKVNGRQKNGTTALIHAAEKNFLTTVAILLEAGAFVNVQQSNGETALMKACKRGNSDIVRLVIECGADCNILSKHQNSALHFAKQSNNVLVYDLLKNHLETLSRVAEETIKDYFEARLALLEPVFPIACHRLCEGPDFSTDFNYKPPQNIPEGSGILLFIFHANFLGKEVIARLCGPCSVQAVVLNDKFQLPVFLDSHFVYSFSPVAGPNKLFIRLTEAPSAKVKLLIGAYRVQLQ
Chain of Flap endonuclease 1 (Homo sapiens) (P39748 whole entry, looked up): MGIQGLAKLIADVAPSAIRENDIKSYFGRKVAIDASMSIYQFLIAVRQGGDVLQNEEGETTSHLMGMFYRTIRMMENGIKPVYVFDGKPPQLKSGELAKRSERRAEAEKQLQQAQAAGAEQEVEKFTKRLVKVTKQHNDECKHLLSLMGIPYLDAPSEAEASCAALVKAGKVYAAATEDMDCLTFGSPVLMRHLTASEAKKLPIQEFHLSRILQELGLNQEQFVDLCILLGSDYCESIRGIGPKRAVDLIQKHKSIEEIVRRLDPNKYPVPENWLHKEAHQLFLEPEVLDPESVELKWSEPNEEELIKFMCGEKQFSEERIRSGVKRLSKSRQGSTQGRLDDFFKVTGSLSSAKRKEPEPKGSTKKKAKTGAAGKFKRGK
Chain of Transient receptor potential cation channel subfamily V member 1 (Homo sapiens) (Q8NER1 whole entry, looked up): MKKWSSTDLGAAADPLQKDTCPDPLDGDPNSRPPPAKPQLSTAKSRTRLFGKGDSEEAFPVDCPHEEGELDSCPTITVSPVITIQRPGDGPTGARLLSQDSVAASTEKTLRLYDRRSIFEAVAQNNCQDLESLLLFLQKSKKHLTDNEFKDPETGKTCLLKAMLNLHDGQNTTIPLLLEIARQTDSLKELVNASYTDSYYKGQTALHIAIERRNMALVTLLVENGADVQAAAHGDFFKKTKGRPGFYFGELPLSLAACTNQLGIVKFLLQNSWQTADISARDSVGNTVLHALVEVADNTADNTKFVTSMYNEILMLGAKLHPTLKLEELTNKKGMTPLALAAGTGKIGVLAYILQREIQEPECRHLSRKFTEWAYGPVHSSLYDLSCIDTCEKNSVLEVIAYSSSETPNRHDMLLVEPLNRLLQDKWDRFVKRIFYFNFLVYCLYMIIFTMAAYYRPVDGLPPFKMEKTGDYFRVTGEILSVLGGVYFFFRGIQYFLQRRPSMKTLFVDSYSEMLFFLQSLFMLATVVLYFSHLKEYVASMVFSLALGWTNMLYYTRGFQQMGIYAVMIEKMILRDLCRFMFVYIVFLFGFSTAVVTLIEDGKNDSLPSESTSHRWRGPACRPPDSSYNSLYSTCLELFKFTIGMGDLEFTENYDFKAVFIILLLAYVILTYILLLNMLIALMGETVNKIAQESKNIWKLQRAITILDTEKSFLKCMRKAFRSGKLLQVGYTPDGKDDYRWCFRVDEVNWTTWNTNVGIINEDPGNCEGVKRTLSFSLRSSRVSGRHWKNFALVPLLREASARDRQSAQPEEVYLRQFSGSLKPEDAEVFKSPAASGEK
Chain of Thioredoxin reductase 1, cytoplasmic (Rattus norvegicus) (O89049 whole entry, looked up): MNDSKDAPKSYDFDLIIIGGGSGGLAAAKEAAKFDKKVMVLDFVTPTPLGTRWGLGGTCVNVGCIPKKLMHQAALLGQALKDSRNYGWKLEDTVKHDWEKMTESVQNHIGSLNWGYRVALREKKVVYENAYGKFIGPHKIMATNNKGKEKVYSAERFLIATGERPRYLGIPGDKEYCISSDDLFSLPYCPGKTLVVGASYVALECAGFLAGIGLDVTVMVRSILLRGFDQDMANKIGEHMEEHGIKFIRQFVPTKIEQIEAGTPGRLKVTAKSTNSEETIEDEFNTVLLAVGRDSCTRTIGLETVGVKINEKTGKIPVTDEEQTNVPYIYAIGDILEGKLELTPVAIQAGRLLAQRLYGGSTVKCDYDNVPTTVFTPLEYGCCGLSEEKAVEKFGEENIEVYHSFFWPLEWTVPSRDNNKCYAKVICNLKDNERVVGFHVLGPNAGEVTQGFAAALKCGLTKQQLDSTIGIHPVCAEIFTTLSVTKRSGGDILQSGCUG
Chain of ATP-dependent 6-phosphofructokinase (Trypanosoma brucei brucei) (O15648 whole entry, looked up): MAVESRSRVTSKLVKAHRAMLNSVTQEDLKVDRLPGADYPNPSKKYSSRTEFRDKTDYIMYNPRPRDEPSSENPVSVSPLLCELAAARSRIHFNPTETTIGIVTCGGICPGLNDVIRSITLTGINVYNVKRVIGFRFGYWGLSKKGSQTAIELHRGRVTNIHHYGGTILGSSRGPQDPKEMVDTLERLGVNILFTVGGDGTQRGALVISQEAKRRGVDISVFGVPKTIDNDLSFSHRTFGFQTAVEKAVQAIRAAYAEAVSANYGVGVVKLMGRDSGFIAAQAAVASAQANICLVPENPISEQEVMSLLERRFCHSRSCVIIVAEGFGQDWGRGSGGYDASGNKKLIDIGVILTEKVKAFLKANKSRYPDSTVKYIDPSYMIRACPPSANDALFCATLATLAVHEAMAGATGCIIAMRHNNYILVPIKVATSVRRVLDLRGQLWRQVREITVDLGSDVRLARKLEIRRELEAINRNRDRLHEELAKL
Chain of Thyrotropin-releasing hormone receptor (Homo sapiens) (P34981 whole entry, looked up): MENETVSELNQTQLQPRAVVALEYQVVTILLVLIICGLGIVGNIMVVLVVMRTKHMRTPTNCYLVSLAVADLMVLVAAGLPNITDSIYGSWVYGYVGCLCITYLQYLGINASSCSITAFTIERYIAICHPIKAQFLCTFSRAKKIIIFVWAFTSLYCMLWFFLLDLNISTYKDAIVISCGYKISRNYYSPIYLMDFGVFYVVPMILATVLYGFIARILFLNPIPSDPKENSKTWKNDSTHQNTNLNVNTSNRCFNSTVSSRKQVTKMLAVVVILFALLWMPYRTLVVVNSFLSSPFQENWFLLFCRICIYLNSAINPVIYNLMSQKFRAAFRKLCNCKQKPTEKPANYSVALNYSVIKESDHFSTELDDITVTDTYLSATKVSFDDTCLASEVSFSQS

O=C(O)C1=CCCNC1
inactive: Potency [1] | Potency [2] | outcome [3] | Potency [4] | Potency [5] | Potency [6] | outcome [7] | outcome [8] | outcome [9] | Potency [10] | Potency [11] | Potency [12] | Potency [13]

COc1cc([C@@H]2c3cc4c(cc3[C@H](O)C3COC(=O)[C@@H]32)OCO4)cc(OC)c1OC (stereo partly drawn)
inactive: Potency [14] | Potency [4] | Potency [5] | Potency [6] | outcome [7] | outcome [8] | outcome [9] | Potency [10] | Potency [15] | Potency [11] | Potency [13] | activation [16] 0.5%

Nc1ccc(-c2ccc3ccccc3n2)cc1
inactive: Potency [4] | Potency [5] | Potency [6] | outcome [7] | outcome [8] | outcome [9] | Potency [15] | Potency [11] | activation [16] 4%
active: Potency [12] 2.59 µM

CC(C)NCC(O)COc1ccc(CC(N)=O)cc1 (stereo not drawn)
inactive: Potency [1] | Potency [2] | outcome [3] | Potency [4] | Potency [17] | outcome [7] | outcome [8] | outcome [9] | Potency [10] | Potency [15] | Potency [11] | Potency [12] | Potency [13] | activation [16] 0.875%

CSc1nc(N)c2ncn([C@@H]3O[C@H](COP(=O)(O)OP(=O)(O)O)C(O)[C@H]3O)c2n1 (stereo partly drawn)
inactive: outcome [3] | Potency [4] | Potency [5] | Potency [6] | Potency [17] | outcome [7] | Potency [13]
active: Potency [15] 51.7 nM

CCCCCC(O)CCCC(=O)O (stereo not drawn)
inactive: Potency [1] | Potency [2] | outcome [3] | Potency [4] | Potency [5] | Potency [6] | outcome [7] | outcome [8] | outcome [9] | Potency [10] | Potency [15] | Potency [11] | Potency [12] | Potency [13] | activation [16] -0.375%

Nc1nc2ccc(Cl)cc2c2nc(-c3ccco3)nn12
inactive: Potency [14] | Potency [1] | Potency [2] | outcome [3] | Potency [17] | outcome [7] | outcome [8] | outcome [9] | Potency [10] | activation [16] 0.25%

N#C/C(=C\c1ccc(O)c(O)c1)C(=O)NCCc1ccccc1
inactive: Potency [5] | outcome [7] | outcome [8] | outcome [9] | Potency [10] | Potency [15] | Potency [11] | activation [16] 0.438%
active: Potency [6] 11.2 µM and 18.9 µM | Potency [17] 10 µM

NCCC1CCCC(CCN)N1 (stereo not drawn)
inactive: Potency [1] | Potency [2] | outcome [3] | Potency [4] | Potency [6] | Potency [17] | outcome [7] | outcome [8] | outcome [9] | Potency [15] | Potency [11] | Potency [12] | Potency [13] | activation [16] 1.19%

CNc1ncnc2c1ncn2[C@H]1C[C@H](OP(=O)(O)O)[C@@H](COP(=O)(O)O)O1
inactive: Potency [1] | Potency [2] | outcome [3] | Potency [4] | Potency [5] | Potency [6] | Potency [17] | outcome [7] | outcome [8] | outcome [9] | Potency [10] | Potency [15] | Potency [11] | Potency [12] | Potency [13] | activation [16] 1.25%

O=c1[nH]c(=O)c2nc3ccccc3nc2[nH]1
inactive: Potency [1] | Potency [2] | outcome [3] | Potency [6] | Potency [17] | outcome [7] | outcome [8] | outcome [9] | Potency [10] | Potency [15] | Potency [11] | Potency [12] | activation [16] 3.81%

CC(C)NC[C@H](O)COc1ccc(CC(N)=O)cc1
inactive: Potency [14] | Potency [1] | Potency [2] | Potency [4] | outcome [7] | outcome [8] | outcome [9] | Potency [10] | Potency [15] | Potency [11] | outcome [18] | Potency [12] | Potency [13] | activation [16] 0.25% and -0.125%

CC(C)[C@@H]1CC[C@@H](C)C[C@@H]1P(=O)(c1ccccc1)c1ccccc1
inactive: outcome [3] | Potency [4] | Potency [5] | Potency [6] | Potency [17] | outcome [7] | Potency [10] | Potency [15] | Potency [11] | Potency [12] | Potency [13]

Cn1cc(C(=O)OCC2CCN(CCNS(C)(=O)=O)CC2)c2ccccc21
inactive: Potency [1] | Potency [2] | outcome [3] | Potency [4] | Potency [5] | Potency [6] | Potency [17] | outcome [7] | outcome [8] | outcome [9] | Potency [10] | Potency [15] | Potency [11] | Potency [12] | Potency [13] | activation [16] 0.688%

CC(C)(C)c1cc(/C=C(\C#N)C(N)=S)cc(C(C)(C)C)c1O
active: Potency [1] 9.28 µM | Potency [2] 8.28 µM | Potency [6] 11.2 µM | Potency [17] 11.2 µM
inactive: Potency [14] | outcome [3] | Potency [5] | outcome [7] | outcome [8] | outcome [9] | Potency [15] | Potency [12] | activation [16] 10.6%

OC[C@H]1NC[C@@H](O)[C@@H]1O
inactive: Potency [2] | outcome [3] | Potency [4] | Potency [5] | Potency [6] | Potency [17] | outcome [7] | outcome [8] | Potency [10] | Potency [15] | Potency [11] | Potency [12] | Potency [13] | activation [16] 1.19%
